# Measurements taken from the supplement of paper PMC7184167.
# Where a name gives a salt, the structure may show the parent alone.
# System: replication-induced senescent mouse newborn dermal fibroblasts (NBF)
# Assay: relative cell viability of senescent cells (fraction); higher = less killing of senescent cells
# Conditions: 1 µM; 3 days
# Procedure: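 Replication-induced senescent newborn mouse skin fibroblasts (NBFs) in 24-well plates were treated with a Selleck FDA-approved drug library at 1 µM for 3 days.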
row,Structure (SMILES),relative cell viability
1,C[C@@H](Oc1cc(-c2cnn(C3CCNCC3)c2)cnc1N)c1c(Cl)ccc(F)c1Cl,0.71
2,COc1cc(Nc2nc3ccccc3nc2NS(=O)(=O)c2ccc(NC(=O)c3ccc(C)c(OC)c3)cc2)cc(OC)c1,0.969
3,CCCCc1nc2cc(/C=C/C(=O)NO)ccc2n1CCN(CC)CC [Pracinostat (SB939)],1.01
4,CC(=O)O[C@H]1C(=O)[C@@]2(C)[C@H]([C@H](OC(=O)c3ccccc3)[C@]3(O)C[C@H](OC(=O)[C@H](O)[C@@H](NC(=O)c4ccccc4)c4ccccc4)C(C)=C1C3(C)C)[C@]1(OC(C)=O)CO[C@@H]1C[C@@H]2O [Paclitaxel],0.398
5,"O=c1[nH]cc(F)c(=O)[nH]1 [Fluorouracil (5-Fluoracil, 5-FU)]",0.0476
6,Cc1nc2n(c(=O)c1CCN1CCC(c3noc4cc(F)ccc34)CC1)CCCC2 [Risperidone],0.76
7,O=C(O)c1cc(/N=N/c2ccc(S(=O)(=O)Nc3ccccn3)cc2)ccc1O [Sulfasalazine],1.3
8,c1ccc2c(CC3=NCCN3)cccc2c1 [Naphazoline HCl],0.868
9,O=C(C1CCCCC1)N1CC(=O)N2CCc3ccccc3C2C1 (stereo not given) [Praziquantel],1.07
10,COc1cc2nccc(Oc3ccc(NC(=O)Nc4cc(C)on4)c(Cl)c3)c2cc1OC [Tivozanib (AV-951)],1.04
11,CCCCC[C@H](O)/C=C/[C@H]1[C@H](O)CC(=O)[C@@H]1CCCCCCC(=O)O [Alprostadil],0.875
12,CC(C)[C@H](N)C(=O)OCCOCn1cnc2c(=O)nc(N)[nH]c21 [Valaciclovir HCl],0.909
13,Clc1ccc(CCC(Cn2ccnc2)Sc2c(Cl)cccc2Cl)cc1 (stereo not given) [Butoconazole nitrate],1.14
14,CCCC(CCC)C(=O)O [Divalproex Sodium],1.11
15,C[C@H](CCC(=O)O)[C@H]1CC[C@H]2[C@@H]3[C@H](O)C[C@@H]4C[C@H](O)CC[C@]4(C)[C@H]3CC[C@]12C [Chenodeoxycholic Acid],1.06
16,CCOC(=O)C1=C(COCCN)NC(C)=C(C(=O)OC)C1c1ccccc1Cl (stereo not given) [Amlodipine Besylate],0.987
17,CCOc1cc2ncc(C#N)c(Nc3ccc(F)c(Cl)c3)c2cc1NC(=O)/C=C/CN(C)C [Pelitinib (EKB-569)],1.01
18,Oc1ccc(OCc2ccccc2)cc1 [Monobenzone],0.981
19,CC(C(=O)O)c1ccc(C(=O)c2cccs2)cc1 (stereo not given) [Suprofen],0.929
20,CCOc1cc(CC(=O)N[C@@H](CC(C)C)c2ccccc2N2CCCCC2)ccc1C(=O)O [Repaglinide],0.978

row,Structure (SMILES),relative cell viability
1,Cc1ccc(NC(=O)c2ccc(CN3CCN(C)CC3)cc2)cc1Nc1nc(-c2cccnc2)cs1 [Masitinib (AB1010)],0.602
2,NC(=O)N1c2ccccc2CC(=O)c2ccccc21 [Oxcarbazepine],0.905
3,Nc1nc2ccc(OC(F)(F)F)cc2s1 [Riluzole],0.836
4,CCN(CC)C(=S)SSC(=S)N(CC)CC [Disulfiram],1.13
5,CC1Cc2ccccc2N1NC(=O)c1ccc(Cl)c(S(N)(=O)=O)c1 (stereo not given) [Indapamide],0.965
6,C[C@]12CC[C@@H]3c4ccc(O)cc4C[C@@H](CCCCCCCCC[S+]([O-])CCCC(F)(F)C(F)(F)F)[C@H]3[C@@H]1CC[C@@H]2O (stereo not given in full) [Fulvestrant],0.971
7,CS(=O)(=O)CCNCc1ccc(-c2ccc3ncnc(Nc4ccc(OCc5cccc(F)c5)c(Cl)c4)c3c2)o1,0.746
8,O=c1[nH]c(=O)n([C@H]2C[C@H](O)[C@@H](CO)O2)cc1C(F)(F)F [Trifluridine],0.971
9,CC(=O)OCC[N+](C)(C)C [Acetylcholine Chloride],0.052
10,C[C@H](N[C@@H](CCc1ccccc1)C(=O)O)C(=O)N1CCC[C@H]1C(=O)O [Enalaprilat Dihydrate],0.862
11,Nc1ncnc2c1ncn2[C@@H]1O[C@H](CO)[C@@H](O)[C@@H]1O [Vidarabine],0.744
12,COc1ccccc1OCC(O)CN1CCN(CC(=O)Nc2c(C)cccc2C)CC1 (stereo not given) [Ranolazine],0.994
13,CC(=O)OCC(=O)NCCCOc1cccc(CN2CCCCC2)c1 [Roxatidine Acetate HCl],0.897
14,C[C@]12C=CC(=O)C=C1CC[C@@H]1[C@@H]2[C@@H](O)C[C@@]2(C)[C@H]1CC[C@]2(O)C(=O)CO [Prednisolone],1.01
15,COC(=O)Nc1nc2cc([S+]([O-])c3ccccc3)ccc2[nH]1 (stereo not given) [Oxfendazole],1.04
16,CCCC(CCC)C(=O)O [Valproic acid sodium salt (Sodium valproate)],1.11
17,CS(=O)(=O)N1CCN(Cc2cc3nc(-c4cccc5[nH]ncc45)nc(N4CCOCC4)c3s2)CC1 [Pictilisib (GDC-0941)],0.681
18,COc1ccc(CC2c3cc(OC)c(OC)cc3CC[N+]2(C)CCC(=O)OCCCCCOC(=O)CC[N+]2(C)CCc3cc(OC)c(OC)cc3C2Cc2ccc(OC)c(OC)c2)cc1OC (stereo not given) [Atracurium Besylate],1.07
19,"CN1CCN(c2ccc3nc(-c4c(N)c5c(F)cccc5[nH]c4=O)[nH]c3c2)CC1 [Dovitinib (TKI-258, CHIR-258)]",0.589
20,COC(=O)[C@@H]1CC2=CC(=O)CC[C@]2(C)[C@@]23O[C@@H]2C[C@@]2(C)[C@@H](CC[C@@]24CCC(=O)O4)[C@H]13 [Eplerenone],0.925
